The values that follow come from PubChem BioAssay (NCATS).

The nature of assay [1]: A High-Content qHTS Against Drug Library for the Identification of Small Molecules that Inhibit DYT1 Early Onset Primary Dystonia-Associated Cell Pathology (AID 1645839; calls by dose curve; also: potency is read from the fitted curve at half-maximal effect; as to % pathology change, negative = correction: series mostly up to about 46 µM). Summed up: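 Readout: %pathology, the punctate EGFP-TorsinA distribution from imaging, as the primary channel and cell count as the toxicity counterscreen. HEK293 Flp-In cells expressing delE TorsinA were induced with tetracycline and treated with compound for 48 h.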
In general terms: Quantitative high-throughput screening tests each substance at several concentrations.

The target in assay [2] is Cytochrome P450 2D6 (Homo sapiens) (UniProt P10635). As to the kind of experiment: Cytochrome P450 family 2 subfamily D member 6 (CYP2D6) small molecule antagonists: luciferase biochemical (cell-free) qHTS assay (AID 1645840; active = well fitted curve in the direction sought with a large enough effect in the repeat runs; an effect the other way counts as inactive or inconclusive; also: nearly all actives have a fitted effect of over 55% in size; also: potency is read from the fitted curve at half-maximal effect). Summed up: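 P450-Glo luminescent screen: recombinant CYP2D6 enzyme–proluciferin substrate mix preincubated with compound 10 min at room temperature, then NADPH regeneration added for 1 h at room temperature. Detection reagent added for 20 min; luciferin light read as relative luminescence units.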
Chain of Cytochrome P450 2D6 (Homo sapiens) (P10635 whole entry, looked up): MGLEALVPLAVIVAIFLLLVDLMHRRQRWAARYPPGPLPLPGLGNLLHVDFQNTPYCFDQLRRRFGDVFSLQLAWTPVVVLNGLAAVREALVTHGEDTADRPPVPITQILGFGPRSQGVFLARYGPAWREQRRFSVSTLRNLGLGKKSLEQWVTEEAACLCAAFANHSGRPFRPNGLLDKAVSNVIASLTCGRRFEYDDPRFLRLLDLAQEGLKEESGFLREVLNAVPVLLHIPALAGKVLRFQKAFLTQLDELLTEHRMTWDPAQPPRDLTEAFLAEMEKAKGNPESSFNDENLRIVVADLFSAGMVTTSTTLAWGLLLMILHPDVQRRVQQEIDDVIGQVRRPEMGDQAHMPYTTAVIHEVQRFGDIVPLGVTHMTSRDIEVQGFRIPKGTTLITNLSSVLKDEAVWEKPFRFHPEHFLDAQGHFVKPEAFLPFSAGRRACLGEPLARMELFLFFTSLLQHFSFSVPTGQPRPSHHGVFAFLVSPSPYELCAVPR

The target in assay [3] is Cytochrome P450 2C9 (Homo sapiens) (UniProt P11712). Put plainly: Cytochrome P450 family 2 subfamily C member 9 (CYP2C9) small molecule antagonists: luciferase biochemical (cell-free) qHTS assay (AID 1645842; active = well fitted curve in the direction sought with a large enough effect in the repeat runs; an effect the other way counts as inactive or inconclusive; also: nearly all actives have a fitted effect of over 55% in size; also: potency is read from the fitted curve at half-maximal effect). Summed up: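 Luminescence, after 20 min with luciferin detection reagent, reflected CYP2C9 turnover during a 1 h NADPH-driven reaction at 37C. Enzyme-substrate mix contained 0.4% bovine serum albumin and was preincubated with compound 10 min at room temperature.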
Chain of Cytochrome P450 2C9 (Homo sapiens) (P11712 whole entry, looked up): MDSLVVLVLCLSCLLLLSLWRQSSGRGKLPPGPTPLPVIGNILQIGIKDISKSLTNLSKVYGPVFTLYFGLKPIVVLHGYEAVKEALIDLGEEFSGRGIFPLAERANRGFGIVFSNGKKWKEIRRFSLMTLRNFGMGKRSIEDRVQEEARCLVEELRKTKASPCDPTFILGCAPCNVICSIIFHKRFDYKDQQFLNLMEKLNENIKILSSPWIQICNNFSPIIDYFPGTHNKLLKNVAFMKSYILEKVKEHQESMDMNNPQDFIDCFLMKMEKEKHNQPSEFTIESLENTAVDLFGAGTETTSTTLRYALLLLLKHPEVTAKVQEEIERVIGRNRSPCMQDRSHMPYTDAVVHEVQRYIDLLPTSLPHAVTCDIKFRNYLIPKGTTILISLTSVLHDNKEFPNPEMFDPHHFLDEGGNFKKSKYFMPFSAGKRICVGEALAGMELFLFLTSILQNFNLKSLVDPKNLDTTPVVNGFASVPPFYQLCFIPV

Assay [4] can be described thus: Primary qHTS for inhibitors of nuclear receptor binding SET domain protein 2 (NSD2) in an isogenic RCH-ACV NSD2 p.E1099K mutant (9B) (AID 1645876). Also: nearly all actives have a fitted effect of over 70% in size. Also: potency is read from the fitted curve at half-maximal effect. As to activity change, negative = viability loss: % is scaled to controls: 0 for no effect and ±100 for the full control effect.
Assay [5] can be described thus: Primary qHTS for inhibitors of nuclear receptor binding SET domain protein 2 (NSD2) in an RCH-ACV wild type WT cells (2C) (AID 1645877). Also: nearly all actives have a fitted effect of over 70% in size. Also: potency is read from the fitted curve at half-maximal effect. As to activity change, negative = cell killing: % is scaled to controls: 0 for no effect and ±100 for the full control effect.
The target in assay [6] is Rap guanine nucleotide exchange factor 3 (Homo sapiens) (UniProt O95398). Put plainly: Confirmatory qHTS for antagonist of cAMP-regulated guanine nucleotide exchange factor 3 (EPAC1) (AID 1645880). Also: nearly all actives have a fitted effect of over 55% in size. Also: potency is read from the fitted curve at half-maximal effect. In outline: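 Nucleotide exchange uses 100 nM EPAC1, 250 nM RAP1B-BODIPY-GDP and 50 uM GDP, with compounds in a concentration-titration series. After 5 min at room temperature, fluorescence (480 nm ex/540 nm em) is read every 5 min for 30 min. Data are normalized to control ATA and DMSO.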
Chain of Rap guanine nucleotide exchange factor 3 (Homo sapiens) (O95398 whole entry, looked up): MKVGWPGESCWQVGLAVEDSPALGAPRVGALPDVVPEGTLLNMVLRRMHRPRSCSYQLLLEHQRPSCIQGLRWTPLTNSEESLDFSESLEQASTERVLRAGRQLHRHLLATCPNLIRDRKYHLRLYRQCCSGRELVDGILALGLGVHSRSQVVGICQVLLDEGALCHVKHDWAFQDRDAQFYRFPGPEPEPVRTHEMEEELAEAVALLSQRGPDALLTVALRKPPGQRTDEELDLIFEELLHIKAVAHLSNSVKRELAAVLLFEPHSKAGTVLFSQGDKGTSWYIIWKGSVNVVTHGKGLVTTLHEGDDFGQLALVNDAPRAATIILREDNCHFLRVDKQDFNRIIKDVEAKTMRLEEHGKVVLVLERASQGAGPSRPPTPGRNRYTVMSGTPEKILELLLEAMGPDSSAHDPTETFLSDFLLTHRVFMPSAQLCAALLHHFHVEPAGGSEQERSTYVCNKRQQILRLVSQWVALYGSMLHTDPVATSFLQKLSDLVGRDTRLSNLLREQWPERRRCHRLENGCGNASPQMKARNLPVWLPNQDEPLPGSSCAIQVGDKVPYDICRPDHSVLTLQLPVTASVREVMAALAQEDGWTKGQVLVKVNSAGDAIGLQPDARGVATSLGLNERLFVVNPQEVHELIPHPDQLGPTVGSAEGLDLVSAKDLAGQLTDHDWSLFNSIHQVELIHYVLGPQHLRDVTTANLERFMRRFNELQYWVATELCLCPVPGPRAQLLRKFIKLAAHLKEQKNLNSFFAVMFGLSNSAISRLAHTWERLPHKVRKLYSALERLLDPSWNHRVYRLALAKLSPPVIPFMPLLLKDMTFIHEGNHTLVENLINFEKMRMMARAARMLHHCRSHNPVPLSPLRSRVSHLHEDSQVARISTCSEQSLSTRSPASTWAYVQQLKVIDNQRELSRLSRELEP

For assay [7] the target is unchanged. Put plainly: Confirmatory qHTS for agonist of cAMP-regulated guanine nucleotide exchange factor 3 (EPAC1) (AID 1645881).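 Also: EPAC1 catalysed release of BODIPY-GDP from Rap1B seen as fluorescence loss; 100% = effect of cAMP agonist control; nearly all actives have a fitted effect of over 75% in size.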
Assay [8] addresses Papain (Carica papaya) (UniProt P00784). Put plainly: Primary qHTS assay for inhibitors of the protease papain (AID 1645873).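 Also: papain turnover of Z-FR-AMC read as the AMC fluorescence gain over 10 min; series mostly up to about 50 µM; % is scaled to controls: 0 for no effect and ±100 for the full control effect.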

“And” between values parts separate entries of the source, which are not always exact repeats. Equal entries are not always repeated. Records with an inconclusive call do not appear. Values without a mark were called inactive. The source made the active and inactive calls. Unless noted, calls follow the shape of the dose curve; as a rule, active = well fitted curve in the direction sought with a large enough effect; inconclusive = small, poorly fitted or top-dose-only effect, or another doubt; inactive = no such curve, though single readings can be large; an effect the other way counts as inactive or inconclusive.

Chain of Papain (Carica papaya) (P00784 whole entry, looked up): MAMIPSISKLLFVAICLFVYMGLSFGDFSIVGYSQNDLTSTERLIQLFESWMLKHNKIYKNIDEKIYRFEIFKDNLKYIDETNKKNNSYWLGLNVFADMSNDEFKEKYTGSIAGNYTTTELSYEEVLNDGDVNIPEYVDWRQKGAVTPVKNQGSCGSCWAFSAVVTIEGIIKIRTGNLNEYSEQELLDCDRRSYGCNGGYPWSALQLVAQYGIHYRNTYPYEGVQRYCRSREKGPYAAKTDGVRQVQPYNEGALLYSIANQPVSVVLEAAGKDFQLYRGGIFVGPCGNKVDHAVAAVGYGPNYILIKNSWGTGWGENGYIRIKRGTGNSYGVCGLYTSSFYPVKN

With `O=S(=O)(O)NC1CCCCC1`, the Potency result in assay [1], in assay [2], in assay [3], in assay [4] and in assay [5] was “inactive” in each case.
Turning to `CC(C)(C)C(=O)NCCCC(=O)O`, the Potency entry in assay [1], in assay [2], in assay [3], in assay [4] and in assay [5] was “inactive” throughout.
As to `CCCOC(=O)c1ccccc1`, the Potency result in assay [1], in assay [2], in assay [3], in assay [4] and in assay [5] was “inactive” throughout.
On to `COc1ccccc1O`, for which the Potency result in assay [1], in assay [2] and in assay [3] was “inactive” throughout. In addition, the Potency in assay [5] is 39 µM (active).
As to `CC(=O)O[C@@]12CO[C@@H]1C[C@H](O)[C@@]1(C)C(=O)[C@H](O)C3=C(C)[C@@H](OC(=O)[C@H](O)[C@@H](NC(=O)OC(C)(C)C)c4ccccc4)C[C@@](O)([C@@H](OC(=O)c4ccccc4)[C@H]21)C3(C)C`, the Potency result in assay [1], in assay [2] and in assay [3] was “inactive” throughout. The Potency in assay [4] is 0.0027 µM (active); in assay [5], 0.0021 µM (active).
As for `C[C@@H]1CN(c2c(F)c(F)c3c(=O)c(C(=O)O)cn(C4CC4)c3c2F)C[C@H](C)N1`, the Potency entry in assay [1], in assay [2], in assay [3], in assay [4] and in assay [5] was “inactive” each time.
As for `C[C@H]1O[C@@H](n2cc(F)c(=O)[nH]c2=O)[C@H](O)[C@@H]1O`, the Potency entry in assay [1], in assay [2] and in assay [3] was “inactive” each time. Further, the Potency in assay [4] and in assay [5] was 20.9 µM (active) in each case.
As to `CCN(CC)CCNC(C(=O)OCCC(C)C)c1ccccc1` (stereo not given), the Potency entry in assay [1], in assay [3], in assay [4] and in assay [5] was “inactive” throughout. Further, in assay [2], the Potency is 776 nM (active).
As for `CC(C)(O)c1ccccc1CC[C@@H](SCC1(CC(=O)O)CC1)c1cccc(/C=C/c2ccc3ccc(Cl)cc3n2)c1`, the Potency result in assay [1], in assay [2], in assay [3], in assay [4] and in assay [7] was “inactive” in each case. The Potency in assay [6] was 25 µM (active).
As for `O=C(O)CN1C(=O)c2cccc3cccc(c23)C1=O`, the Potency entry in assay [1], in assay [2], in assay [3], in assay [4] and in assay [5] was “inactive” each time.
For `CC1=C(C/C=C(\C)CCC[C@H](C)CCC[C@H](C)CCCC(C)C)C(=O)c2ccccc2C1=O`, the Potency entry in assay [1], in assay [2] and in assay [4] was “inactive” in each case.
Turning to `O=c1cc[nH]c(=S)[nH]1`, the Potency entry in assay [1], in assay [2], in assay [3] and in assay [5] was “inactive” in each case.
As for `CCn1cc(C(=O)O)c(=O)c2cnc(N3CCNCC3)nc21`, the Potency result in assay [1], in assay [2], in assay [3], in assay [4] and in assay [5] was “inactive” each time.
Turning to `O=C(CCCN1CCN(c2ccccn2)CC1)c1ccc(F)cc1`, the Potency result in assay [1], in assay [4] and in assay [5] was “inactive” in each case. Also, the Potency is 15500 nM (active) in assay [2] and 12.3 µM (active) in assay [3].
On to `Cc1ncc([N+](=O)[O-])n1CC(O)CCl` (stereo not given), for which the Potency result in assay [1], in assay [4] and in assay [5] was “inactive” in each case.
For `Cc1cc2nc3c(=O)[nH]c(=O)nc-3n(C[C@H](O)[C@H](O)[C@H](O)CO)c2cc1C`, the Potency result in assay [1], in assay [3], in assay [4] and in assay [6] was “inactive” in each case.
For the compound `O=C(O)COc1nn(Cc2ccccc2)c2ccccc12`, the Potency entry in assay [1], in assay [2], in assay [4] and in assay [5] was “inactive” each time.
Take `CCOc1nc2cccc(C(=O)O)c2n1Cc1ccc(-c2ccccc2-c2nn[nH]n2)cc1`: the Potency entry in assay [1] and in assay [4] was “inactive” each time.
Consider `Cc1ccc2nc(N)[nH]c(=O)c2c1Sc1ccncc1`, for which the Potency result in assay [1] was “inactive”. The Potency in assay [2] was 7.76 µM (active) and 10.7 µM (active); in assay [4], 2.3 µM (active); in assay [5], 2.05 µM (active).
Turning to `O=C1OC(OC(=O)c2cccnc2Nc2cccc(C(F)(F)F)c2)c2ccccc21` (stereo not given), the Potency entry in assay [1], in assay [2], in assay [4] and in assay [5] was “inactive” in each case.
With `C/C(=C(\CCOP(=O)(O)O)SC(=O)c1ccccc1)N(C=O)Cc1cnc(C)nc1N`, the % pathology change, negative = correction in assay [1] was -4.46% [at 4.63 µM]. Also, in assay [4], the activity change, negative = viability loss was 9.34% [at 4.96 µM]. Moreover, in assay [5], the activity change, negative = cell killing was -1.42% [at 4.96 µM].
On to `C[C@]12CC[C@@H]3c4ccc(O)cc4CC[C@H]3[C@@H]1CCC2=O`, for which the Potency result in assay [1] and in assay [8] was “inactive” each time.
Turning to `CC(=O)Oc1c(C)c(C)c2c(c1C)CC[C@@](C)(CCC[C@H](C)CCC[C@H](C)CCCC(C)C)O2`, the Potency entry in assay [1], in assay [3], in assay [4] and in assay [5] was “inactive” each time.
With `OCCN1CCN(CCCN2c3ccccc3Sc3ccc(Cl)cc32)CC1`, the Potency in assay [1] was 3.98 µM (active); in assay [4], 8.41 µM (active); in assay [5] it was 9.44 µM (active). In addition, the Potency entry in assay [8], in assay [6] and in assay [7] was “inactive” throughout.
Turning to `Nc1ccc(S(=O)(=O)NC(=O)c2ccccc2)cc1`, the Potency result in assay [1], in assay [2], in assay [4] and in assay [5] was “inactive” each time.
For `CC(COc1ccccc1)NC(C)C(O)c1ccc(O)cc1` (stereo not given), the Potency entry in assay [1], in assay [4] and in assay [5] was “inactive” in each case. Besides, the Potency in assay [2] was 617 nM (active).
With `COCCOC(=O)C1=C(C)NC(C)=C(C(=O)OC/C=C/c2ccccc2)C1c1cccc([N+](=O)[O-])c1` (stereo not given), the Potency is 11.2 µM (active) in assay [1], 0.0617 µM (active) in assay [3], 15 µM (active) in assay [4] and 21.1 µM (active) in assay [5]. For the same compound, the Potency entry in assay [8] and in assay [7] was “inactive” throughout.
Turning to `CO/N=C(\C(=O)N[C@@H]1C(=O)N2C(C(=O)O)=C(CSc3nc(=O)c(O)nn3C)CS[C@H]12)c1csc(N)n1`, the Potency result in assay [1], in assay [4] and in assay [5] was “inactive” in each case.
